Compounds with a hit are over-represented: about 2.2% of the library has one in this group of screens.
Platelet DG rel: inhibitors of platelet dense granule secretion, primary screen, cell-based, MLPCN, human platelets. human platelet-rich plasma, SFLLRN dense granule ATP release, luminescence. inhibition, %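 (compounds screened at 7.5 µM in platelet-rich plasma)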. hit rate 0.22% among 300,000. AID 1663, 2009;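 active means mean replicate score, as percent of positive control, at or above 50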
CHT PAM: CHT positive allosteric modulators, primary screen, cell-based, membrane potential dye, choline EC20; High affinity choline transporter 1 (Homo sapiens), Q9GZV3; CHT-expressing cells; stronger effect = higher value; LV-AA mutant CHT in HEK293 cells; B-score at 10 µM; hit rate 0.49% among 310,000; AID 488977, 2010;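 active means initial fluorescence not abnormally high and integrated response B-score, plate-corrected, over 3 SD above library mean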
Target sequence (Q9GZV3 whole entry, looked up): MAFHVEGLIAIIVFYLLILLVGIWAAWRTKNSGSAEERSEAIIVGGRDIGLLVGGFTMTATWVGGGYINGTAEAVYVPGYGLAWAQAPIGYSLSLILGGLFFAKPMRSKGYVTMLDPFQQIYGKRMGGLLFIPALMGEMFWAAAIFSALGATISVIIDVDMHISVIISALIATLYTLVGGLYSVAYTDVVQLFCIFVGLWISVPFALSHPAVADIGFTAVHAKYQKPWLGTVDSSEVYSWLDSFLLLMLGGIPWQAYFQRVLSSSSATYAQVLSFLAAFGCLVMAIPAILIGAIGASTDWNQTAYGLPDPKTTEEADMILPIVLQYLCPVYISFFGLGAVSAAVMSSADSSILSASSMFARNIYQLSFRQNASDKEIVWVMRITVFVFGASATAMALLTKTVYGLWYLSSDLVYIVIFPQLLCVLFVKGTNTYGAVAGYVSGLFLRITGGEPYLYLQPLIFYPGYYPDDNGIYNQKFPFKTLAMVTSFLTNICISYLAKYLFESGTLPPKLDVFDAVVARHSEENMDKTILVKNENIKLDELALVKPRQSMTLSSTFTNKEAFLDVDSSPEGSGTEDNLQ
HIF act: HIF pathway transcriptional activators, primary screen, cell-based, U2OS HRE-luciferase, luminescence; U2OS HRE-luciferase reporter; normalized: DMSO 0%, desferrioxamine 100%; activation, % at 7.5 µM (by protocol); hit rate 0.32% among 300,000; AID 1910, 2009;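 active means mean activation of at least 10% of the iron chelator positive control signal, with at least half of replicates also reaching 10%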
VLA-4 inh: inhibition in human VLA-4 binding assay, primary screen, VLA-4 allosteric modulator project, MLPCN library, flow cytometry, VLA-4 expressing cells; ligand binding flow cytometry; hit rate 0.2% among 330,000; inhibition, % (about 7 µM as worked out from the volumes in the protocol); in the data active means inhibition above about 50%
AI-2 QS mod: Vibrio harveyi AI-2 quorum sensing modulators, primary screen, JMH597 strain, luminescence/OD600 ratio. Vibrio harveyi JMH597 AI-2 luminescence/OD600 ratio, 9 h; stronger effect = lower value; strain lacks LuxN and CqsS sensors; 0 = neutral-control median. activity change, % at 7.5 µM. hit rate 0.4% among 300,000. AID 2094, 2009; in the data active means activity change below about -75%, passing the limit was not always enough;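 further: luminescence divided by OD600 gain over 9 h not by final OD600 alone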
CHT inh: inhibitors of human choline transporter CHT; High affinity choline transporter 1 (Homo sapiens), Q9GZV3; CHT-expressing cells, membrane potential dye, choline response; stronger effect = lower value; B-score at 10 µM; hit rate 0.86% among 310,000; AID 488975, 2010;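 active means B-score over 3 SD under the library average, and starting fluorescence ratio not unusually high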;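 further: choline stimulus applied at its EC90 after an EC20 pre-addition; B-score computed on integrated fluorescence ratio after choline addition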
Numbers without * were called inactive; i = inactive; u = inconclusive; x = no result given.

SMILES	Platelet DG rel	CHT PAM	HIF act	VLA-4 inh	AI-2 QS mod	CHT inh
O=C(N/N=C/c1cc([N+](=O)[O-])ccc1O)c1cccc2ccccc12	-7	i	11*	-12	22	i
O=C(CN1C(=O)NC2(CCOc3ccccc32)C1=O)c1ccc[nH]1 (centres undefined)	-3	i	0	-14	0	i
COc1ccc2[nH]c(C(=O)N/N=C/c3ccc(O)cc3O)cc2c1	14	i	25*	5	45	i
CCCCNS(=O)(=O)c1ccc(NC(=O)Cc2ccc(OC)cc2)cc1	4	i	-1	33	-96*	i
Cc1ccc(N(CC(=O)NC2CCCCC2)C(=O)CNC(=O)c2ccco2)cc1C	2	i	0	7	4	i
O=C(CCc1ccccc1)NC(=S)NCc1ccco1	-25	i	0	3	41	i
CCOC(=O)c1[nH]ncc1CN1CCC(Cc2cccc(OC)c2)(C(=O)OCC)CC1	1	i	0	5	29	i
CC(C)(C)c1ccc(Oc2ccc(NC(=O)C3CC=CCC3C(=O)O)cc2)cc1 (centres undefined)	-3	i	-1	-13	23	i
CCOc1cc(/C=N/NC(N)=O)cc(Br)c1OCC(=O)Nc1ccccc1C	98*	i	-24	-10	29	i
Cc1ccc(C(=O)Cn2c(N3CCOCC3)nc3c2c(=O)n(C)c(=O)n3C)cc1	4	i	0	1	4	i
COC(=O)C1=C(C)N(C)C(=O)NC1c1cc(Cl)c(O)c(OC)c1 (centres undefined)	15	i	692*	-5	18	i
Cc1nc2ccccc2n2c(-c3ccccc3)c3c(=O)n(C)c(=O)n(C)c3c12	5	i	212*	5	8	i
c1ccc(-c2nc(-c3cccnc3)cs2)cc1	-4	i	-14	11	20	i
Cc1cccc(-c2nsc(SCC(=O)c3ccc(Cl)cc3)n2)c1	9	i	228*	13	15	i
O=C(Nc1ccc2c(c1)OCO2)c1cccc(S(=O)(=O)N2CCCC2)c1	-1	i	2	-2	-1	i
Cc1cc(NC(=O)CSc2nnc(C3COc4ccccc4O3)n2N)no1 (centres undefined)	-1	i	0	-1	-77*	i
Cc1ccc(S(=O)(=O)Cc2ccc(C(=O)N3CCN(c4cccc(C)c4C)CC3)o2)cc1	94*	i	0	33	23	i
N#Cc1nc(COc2ccc(Cl)cc2Cl)oc1N1CCN(c2ccccc2)CC1	-5	i	0	-3	-1	i
Cc1oc(-c2ccc(Cl)cc2)nc1CN1CCC(C(=O)NCCCN2CCOCC2)CC1	3	i	0	-2	13	i
CC(=O)c1cccc(-n2nnnc2SCC(=O)N2CCCC2)c1	50*	i	0	-1	38	i
Cc1ccc(-c2nnc(Sc3nc4ccccc4o3)c3ccccc23)cc1	-2	i	94*	0	8	i
C=CCNC(=S)NC(=O)c1csc([N+](=O)[O-])c1	-5	i	3	7	-104*	i
CCOC(=O)N1CCN(C(=S)Nc2ccc3nc(N4CCN(CC)CC4)cc(C)c3c2)CC1	-22	i	0	14	14	-8.3*
COc1ccc(S(=O)(=O)NC(C)C(=O)Nc2ccc3c(c2)OCO3)cc1OC (centres undefined)	7	i	0	-1	14	i
CC(C)c1ccc(-c2csc3ncnc(N4CCN(C)CC4)c23)cc1	9	i	0	9	1	-11*
SMILES	Platelet DG rel	CHT PAM	HIF act	VLA-4 inh	AI-2 QS mod	CHT inh
CC(C)S(=O)(=O)c1csc(C(=O)Nc2ccc(F)cc2)c1N	57*	i	2	7	-12	i
CC1=CCC2C(=O)N(c3ccc(OC(=O)c4ccco4)cc3)C(=O)C2C1 (centres undefined)	2	i	0	0	8	i
N#Cc1c(NC(=O)CCN2C(=O)c3ccccc3C2=O)oc(-c2ccccc2)c1-c1ccccc1	4	i	0	-2	30	-5.9*
CC(=O)c1cccc(NS(=O)(=O)c2ccc(-c3cc(C)no3)s2)c1	4	i	44*	12	25	i
COc1cccc(CC(=O)NN2C(=O)NC3(CCCCC3)C2=O)c1	x	x	x	-2	x	x
CN(CC(=O)Nc1ccccc1Br)C(=O)C(Cc1ccccc1)NC(=O)c1ccccc1 (centres undefined)	59*	i	0	-7	14	i
Cc1ccc(NC(=O)COC(=O)[C@H](C)NC(=O)c2ccccc2)cc1S(=O)(=O)N1CCOCC1	u	i	0	3	2	i
O=c1nccc(N/N=C/c2ccccc2O)[nH]1	63*	i	2	9	23	i
CN(C)CCn1c(=O)n(Cc2ccccc2)c(=O)c2c3c(sc21)CCCCC3	4	i	0	0	3	i
CC(=O)OC(C(=O)NC1CCCCC1)c1ccc(C)cc1 (centres undefined)	-1	i	0	-5	-11	i
O=c1oc2cc([N+](=O)[O-])ccc2nc1/C=C(\O)c1cccc(Br)c1	2	i	16*	-2	13	i
COc1ccc(NC(=O)COC(=O)c2ccc([N+](=O)[O-])o2)cc1Cl	2	i	0	-6	-89*	i
CS(=O)(=O)N1CCN(C(=O)NC2CCCCC2)CC1	0	i	1	2	14	i
CC1(C)Cc2c(cnn2-c2cccc(F)c2)C(NC(=O)CN2CCCC2=O)C1 (centres undefined)	-1	i	1	-3	20	i
CCOC(=O)N1CCN(CC(O)COc2ccccc2C(C)C)CC1 (centres undefined)	x	i	x	1	6	i
O=C(Nc1ccn(Cc2ccc(Cl)cc2)n1)c1ccccc1	-5	i	4	4	-87*	i
Cc1ccc(Sc2ccc(N)cc2C#N)cc1	-6	i	0	7	-81*	i
COCCCNC(=S)N/N=C/c1ccc(OC)c(Br)c1	10	i	1	-20	14	i
